# Whole data set: some 5,800 sequences, median “enrichment r” near 0.68, cut for the highest 2% near 11. These entries were drawn from the full list.
# T1: UNK ZnF1-6 (called full-length) (human, UniProt Q9C0B0 30-357)
# T1 sequence: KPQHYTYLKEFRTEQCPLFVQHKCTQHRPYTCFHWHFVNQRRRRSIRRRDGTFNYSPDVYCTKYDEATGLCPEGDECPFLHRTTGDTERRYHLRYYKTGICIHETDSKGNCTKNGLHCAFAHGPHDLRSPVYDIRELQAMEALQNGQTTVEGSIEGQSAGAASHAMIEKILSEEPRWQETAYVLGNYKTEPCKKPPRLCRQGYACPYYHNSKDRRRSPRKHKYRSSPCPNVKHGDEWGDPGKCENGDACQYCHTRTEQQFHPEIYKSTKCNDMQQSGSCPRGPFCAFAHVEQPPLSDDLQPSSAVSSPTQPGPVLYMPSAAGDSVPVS
# B1: chr12:76028832:76028933:-|3pUTR|ENSG00000139289|msi1|total|mutant (ssRNA)
# RNA: GGGAGUUCUACAGUCCGACGAUCAAAGGAAAAGACUGGAUAAACACAGGAUUUUCAGUAAGAAAACAACCCCAGUCUUGUCUCCGAAGCCACUUGUUGAGGAGUCUGUUGGGGGAAAAAAGAGGAUAUGCUUUUAAAGGCCGACAACAGAGGAUUGAGCAUCA
# B2: chr3:27418507:27418620:-|CDS|ENSG00000033867|unk|FALSE|bound_elsewhere (ssRNA)
# RNA: GGGAGUUCUACAGUCCGACGAUCUGAUGUAGCUUAUAAAGCAAAAGACAGAAAUGACCUCUUAUCUGGAAUUGAUGAAUUUUUAGAUCAAGUAACUGUCCUACCUCCAGGAGAGUGGGAUCCUUCUAUACGCAUAGAACCACCCAACAGAGGAUUGAGCAUCA
# B3: chr11:35619468:35619569:+|CDS|ENSG00000179431|unk|FALSE|unique (ssRNA)
# RNA: GGGAGUUCUACAGUCCGACGAUCCCCCCUCCGGGAUGCCGGGGGUGAGCUGGCCAACCUCAGCCAGGCGGAGCUGGUGGACCUAGUACAAUGGACCGACUUAAUCCUUUUCGACUACCUGACGGCCAACUUCGACCGGCUCGUCAACAGAGGAUUGAGCAUCA
# B4: chr5:91369659:91369760:-|3pUTR|ENSG00000113369|msi1|total|mutant (ssRNA)
# RNA: GGGAGUUCUACAGUCCGACGAUCUCAGCAUUUUCCAAGGUACCAAGUGUACUUAUUUUGUUGUUGUUGUUGUUGUUGUAUUUCCGAAGGAAUUCAGCUCUGAUGUUUUUAAAGAAAACCAGCAUCUCUGAUGUUGCAACAUACCAACAGAGGAUUGAGCAUCA
# B5: chr9:35056615:35056731:-|3pUTR|ENSG00000165280|msi1|FALSE|unique (ssRNA)
# RNA: GGGAGUUCUACAGUCCGACGAUCCCCUAUCCAACCUGGGUAGGUGGGUAGGGGCCACAGUUGCUGGAUGUUUAUAUAGAGAGUAGGUUGAUUUAUUUUACAUGCUUUUGAGUUAAUGUUGGAAAACUAAUCACAAGCAGUUUCCAACAGAGGAUUGAGCAUCA
# B6: chr6:149379354:149379455:+|CDS|ENSG00000055208|msi1|FALSE|bound_elsewhere (ssRNA)
# RNA: GGGAGUUCUACAGUCCGACGAUCAGGGGUGGUGUCCCCUACCUUUGAACUUACAAAUCUUCUUAAUCAUCCUGAUCAUUAUGUAGAAACCGAGAAUAUUCAGCACCUCACGGACCCUACAUUAGCACAUGUGGAUAGAAUAAGCAACAGAGGAUUGAGCAUCA
# B7: chr17:81921741:81921842:-|3pUTR|ENSG00000197063|msi1|total|mutant (ssRNA)
# RNA: GGGAGUUCUACAGUCCGACGAUCAAUUAUAUGUUUAAAAGUUAAAGAAAAAAGAGCUGCAGAGUAUUUAUAAAACUGUCUUUCCGAAAAAAAACAAGCAAGAAGACCAUUUGACCAUAUGAAUGGAAAAGGGAAGAAAGUAUACAACAGAGGAUUGAGCAUCA
# B8: chr1:110947961:110948399:-|CDS|ENSG00000121931|control|control|control (ssRNA)
# RNA: GGGAGUUCUACAGUCCGACGAUCAAGUCAUUUCUUCAAUAAAAAUUAUACCGAAGAUAUUUUCCCAGUGACACCACCGGAGUUAGAAGAAACCAUUCGAGAUGAAAAAAUAAGAAGACUUAAGCAGGUGCUGAGAGAGAAAGACAACAGAGGAUUGAGCAUCA
# B9: chrX:153456492:153456651:-|CDS|ENSG00000213397|control|control|control (ssRNA)
# RNA: GGGAGUUCUACAGUCCGACGAUCAUGGAGCACUUCGAGGACACCAGGGAGAAGAACGAGGCCUUGCUGGGGGAGCUCUUCUCUAGCCCCCACCUGCAGAUGCUCCUGAAUCCAGAGUGCGACCCGUGGCCCCUGGACAUGCAGCAACAGAGGAUUGAGCAUCA
# B10: ENSG00000130720:stop:overlap|stop_codon|ENSG00000130720|stop_codon|NA|stop_codon (ssRNA)
# RNA: GGGAGUUCUACAGUCCGACGAUCGCUGGCAGUACUCACUCAAGUUCUCUGAGAUGAAGAUCCGGCCGGUCCGGGAGGACCGCUAGACUGGUGCACCUUGUCCUUGGCCCUGCUGGUCCCUGUCGCCCCAUCCCCGACCCCACCCAACAGAGGAUUGAGCAUCA
# B11: chr3:89481969:89482070:+|3pUTR|ENSG00000044524|msi1|total|mutant (ssRNA)
# RNA: GGGAGUUCUACAGUCCGACGAUCAUAUGUGUUUACUUUAAACUUGUCUUUUCAAAAUAUUACUCAGUUUAUGUUGUACAAUGCCGAUGGCCUCUUACUAAUGUAAAAUGAUUUGCCGUGGAAACAUUUAUAUUUUUAUAAUAACAACAGAGGAUUGAGCAUCA
# B12: chr4:123402332:123402450:+|CDS|ENSG00000164056|unk|total|mutant (ssRNA)
# RNA: GGGAGUUCUACAGUCCGACGAUCGACGAAGGGGAUUCCUAUUCAGAUAAUCCUUGCUCCUGUUCACAAUCACACUGCUGCUCCCGAUACCUGUGUAUGGGAGCCAUGUCUUUAUUUUUACCUUGCUUACUCUGUUAUCCUCCUCAACAGAGGAUUGAGCAUCA
# B13: chr1:198253062:198253183:+|CDS|ENSG00000151414|unk|total|mutant (ssRNA)
# RNA: GGGAGUUCUACAGUCCGACGAUCAUGGGCUAUAAUACAUCCGCCAACUUUCGAACCGAAAAGAAAAUUGGUCGCGGACAAUUCCGUGAAGUUUACCGAGCAGCCUGUCUCUUGGAUGGAGUACCAGCCGCUUUAAAAAAAGUGCAACAGAGGAUUGAGCAUCA
# B14: chr6:144852070:144852171:+|3pUTR|ENSG00000152818|unk|FALSE|unique (ssRNA)
# RNA: GGGAGUUCUACAGUCCGACGAUCAAGUCCUUAAUAGUUCUUGAAACUCCUAGUUGUUUUCUUGUUGAAAGCAGACACACAUUUAGUGCACGGCUUAUUUUACCUUUCGGGUGAAAGAUCAGAUGUUUUUAUACCCUUCACUUGCAACAGAGGAUUGAGCAUCA
# Biological target: T1, UNK ZnF1-6 (called full-length)
# Experiment: nsRBNS (natural sequence RNA bind-n-seq); RBNS binding buffer (assumed for nsRBNS): 25 mM Tris pH 7.5, 150 mM KCl, 3 mM MgCl2, 0.01% Triton X-100, 500 ug/ml BSA, 20 U/ml SUPERase-In, 4 C; UNK is unkempt and MSI1 is Musashi-1; names of the RNAs are library labels; protein concentration not given here; high values mean tight binding
row,Binder,binding signal [enrichment R]
1,B1,0.52
2,B2,0.413
3,B3,0.618
4,B4,0.292
5,B5,0.815
6,B6,0.615
7,B7,0.865
8,B8,0.797
9,B9,0.759
10,B10,1.34
11,B11,0.702
12,B12,0.585
13,B13,0.411
14,B14,0.969

# From publication PMC12136788
